# Results as given in the supplement of paper PMC4466140.
# B1: unnamed (peptide)
# chain: APPPPPRRATPEKKP
# Molecular target: AgAbp1
# Experiment: SPOT peptide array binding signal intensity (averaged, normalized) (arbitrary units (background-subtracted, floor 0; scale differs between SH3 domains)); higher = stronger binding of the SH3 domain to the peptide
# In short: (§1)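 The binding signal is the normalized, background-subtracted spot intensity averaged over replicates; its arbitrary units differ between domains. It was obtained by incubating 10 μg/ml GST-fused SH3 domains from four yeast species overnight at 4°C in TBS-based blocking buffer on cellulose membranes with synthetic 15-mer peptides, cysteines replaced by serines, then detecting with anti-GST antibody, HRP anti-mouse secondary and luminol.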
row,Binder,SPOT peptide array binding signal intensity
1,B1,79

# Molecular target: AgBbc1
# Experiment: as above
# In short: as §1
row,Binder,SPOT peptide array binding signal intensity
1,B1,202

# Molecular target: AgBem1-D1
# Experiment: as above
# In short: as §1
row,Binder,SPOT peptide array binding signal intensity
1,B1,24.5

# Molecular target: AgBzz1-D1
# Experiment: as above
# In short: as §1
row,Binder,SPOT peptide array binding signal intensity
1,B1,84

# Molecular target: AgBzz1-D2
# Experiment: as above
# In short: as §1
row,Binder,SPOT peptide array binding signal intensity
1,B1,29.5

# Molecular target: AgCyk3
# Experiment: as above
# In short: as §1
row,Binder,SPOT peptide array binding signal intensity
1,B1,≤ 0

# Molecular target: AgFus1
# Experiment: as above
# In short: as §1
row,Binder,SPOT peptide array binding signal intensity
1,B1,≤ 0

# Molecular target: AgHof1
# Experiment: as above
# In short: as §1
row,Binder,SPOT peptide array binding signal intensity
1,B1,0.75

# Molecular target: AgHse1
# Experiment: as above
# In short: as §1
row,Binder,SPOT peptide array binding signal intensity
1,B1,17

# Molecular target: AgLsb1
# Experiment: as above
# In short: as §1
row,Binder,SPOT peptide array binding signal intensity
1,B1,17.5

# Molecular target: AgLsb4
# Experiment: as above
# In short: as §1
row,Binder,SPOT peptide array binding signal intensity
1,B1,192

# Molecular target: AgMyo5
# Experiment: as above
# In short: as §1
row,Binder,SPOT peptide array binding signal intensity
1,B1,4

# Molecular target: AgNbp2
# Experiment: as above
# In short: as §1
row,Binder,SPOT peptide array binding signal intensity
1,B1,≤ 0

# Molecular target: AgRvs167
# Experiment: as above
# In short: as §1
row,Binder,SPOT peptide array binding signal intensity
1,B1,209

# Molecular target: AgSho1
# Experiment: as above
# In short: as §1
row,Binder,SPOT peptide array binding signal intensity
1,B1,1.5

# Molecular target: AgSla1-D1-D2
# Experiment: as above
# In short: as §1
row,Binder,SPOT peptide array binding signal intensity
1,B1,≤ 0

# Molecular target: AgSla1-D3
# Experiment: as above
# In short: as §1
row,Binder,SPOT peptide array binding signal intensity
1,B1,1.5

# Molecular target: CaAbp1-D1
# Experiment: as above
# In short: as §1
row,Binder,SPOT peptide array binding signal intensity
1,B1,62

# Molecular target: CaAbp1-D2
# Experiment: as above
# In short: as §1
row,Binder,SPOT peptide array binding signal intensity
1,B1,58

# Molecular target: CaBbc1
# Experiment: as above
# In short: as §1
row,Binder,SPOT peptide array binding signal intensity
1,B1,368

# Molecular target: CaBem1-D1
# Experiment: as above
# In short: as §1
row,Binder,SPOT peptide array binding signal intensity
1,B1,1

# Molecular target: CaBzz1-D1
# Experiment: as above
# In short: as §1
row,Binder,SPOT peptide array binding signal intensity
1,B1,1050

# Molecular target: CaBzz1-D2
# Experiment: as above
# In short: as §1
row,Binder,SPOT peptide array binding signal intensity
1,B1,156

# Molecular target: CaCyk3
# Experiment: as above
# In short: as §1
row,Binder,SPOT peptide array binding signal intensity
1,B1,18.5

# Molecular target: CaFus1
# Experiment: as above
# In short: as §1
row,Binder,SPOT peptide array binding signal intensity
1,B1,52.5

# Molecular target: CaHof1
# Experiment: as above
# In short: as §1
row,Binder,SPOT peptide array binding signal intensity
1,B1,73

# Molecular target: CaHse1
# Experiment: as above
# In short: as §1
row,Binder,SPOT peptide array binding signal intensity
1,B1,3

# Molecular target: CaLsb1
# Experiment: as above
# In short: as §1
row,Binder,SPOT peptide array binding signal intensity
1,B1,≤ 0

# Molecular target: CaLsb4
# Experiment: as above
# In short: as §1
row,Binder,SPOT peptide array binding signal intensity
1,B1,1860

# Molecular target: CaMyo5
# Experiment: as above
# In short: as §1
row,Binder,SPOT peptide array binding signal intensity
1,B1,2.5

# Molecular target: CaNbp2
# Experiment: as above
# In short: as §1
row,Binder,SPOT peptide array binding signal intensity
1,B1,53

# Molecular target: CaRvs167
# Experiment: as above
# In short: as §1
row,Binder,SPOT peptide array binding signal intensity
1,B1,94.7

# Molecular target: CaRvs167-3
# Experiment: as above
# In short: as §1
row,Binder,SPOT peptide array binding signal intensity
1,B1,1

# Molecular target: CaSho1
# Experiment: as above
# In short: as §1
row,Binder,SPOT peptide array binding signal intensity
1,B1,≤ 0

# Molecular target: CaSla1-D1-D2
# Experiment: as above
# In short: as §1
row,Binder,SPOT peptide array binding signal intensity
1,B1,1170

# Molecular target: CaSla1-D3
# Experiment: as above
# In short: as §1
row,Binder,SPOT peptide array binding signal intensity
1,B1,3

# Molecular target: ScAbp1
# Experiment: as above
# In short: as §1
row,Binder,SPOT peptide array binding signal intensity
1,B1,69

# Molecular target: ScBbc1
# Experiment: as above
# In short: as §1
row,Binder,SPOT peptide array binding signal intensity
1,B1,54.8

# Molecular target: ScBem1-D1
# Experiment: as above
# In short: as §1
row,Binder,SPOT peptide array binding signal intensity
1,B1,≤ 0

# Molecular target: ScBzz1-D1
# Experiment: as above
# In short: as §1
row,Binder,SPOT peptide array binding signal intensity
1,B1,14

# Molecular target: ScBzz1-D2
# Experiment: as above
# In short: as §1
row,Binder,SPOT peptide array binding signal intensity
1,B1,10

# Molecular target: ScCyk3
# Experiment: as above
# In short: as §1
row,Binder,SPOT peptide array binding signal intensity
1,B1,≤ 0

# Molecular target: ScFus1
# Experiment: as above
# In short: as §1
row,Binder,SPOT peptide array binding signal intensity
1,B1,3

# Molecular target: ScHof1
# Experiment: as above
# In short: as §1
row,Binder,SPOT peptide array binding signal intensity
1,B1,9.75

# Molecular target: ScHse1
# Experiment: as above
# In short: as §1
row,Binder,SPOT peptide array binding signal intensity
1,B1,30

# Molecular target: ScLsb1
# Experiment: as above
# In short: as §1
row,Binder,SPOT peptide array binding signal intensity
1,B1,43.8

# Molecular target: ScLsb2
# Experiment: as above
# In short: as §1
row,Binder,SPOT peptide array binding signal intensity
1,B1,9

# Molecular target: ScLsb3
# Experiment: as above
# In short: as §1
row,Binder,SPOT peptide array binding signal intensity
1,B1,1690

# Molecular target: ScLsb4
# Experiment: as above
# In short: as §1
row,Binder,SPOT peptide array binding signal intensity
1,B1,375

# Molecular target: ScMyo3
# Experiment: as above
# In short: as §1
row,Binder,SPOT peptide array binding signal intensity
1,B1,111

# Molecular target: ScMyo5
# Experiment: as above
# In short: as §1
row,Binder,SPOT peptide array binding signal intensity
1,B1,29.5

# Molecular target: ScNbp2
# Experiment: as above
# In short: as §1
row,Binder,SPOT peptide array binding signal intensity
1,B1,≤ 0

# Molecular target: ScPex13
# Experiment: as above
# In short: as §1
row,Binder,SPOT peptide array binding signal intensity
1,B1,89.2

# Molecular target: ScRvs167
# Experiment: as above
# In short: as §1
row,Binder,SPOT peptide array binding signal intensity
1,B1,963

# Molecular target: ScSho1
# Experiment: as above
# In short: as §1
row,Binder,SPOT peptide array binding signal intensity
1,B1,56

# Molecular target: ScSla1-D1-D2
# Experiment: as above
# In short: as §1
row,Binder,SPOT peptide array binding signal intensity
1,B1,459

# Molecular target: ScSla1-D3
# Experiment: as above
# In short: as §1
row,Binder,SPOT peptide array binding signal intensity
1,B1,3.25

# Molecular target: SpAbp1-D1
# Experiment: as above
# In short: as §1
row,Binder,SPOT peptide array binding signal intensity
1,B1,165

# Molecular target: SpBbc1
# Experiment: as above
# In short: as §1
row,Binder,SPOT peptide array binding signal intensity
1,B1,2.5

# Molecular target: SpBzz1-D1
# Experiment: as above
# In short: as §1
row,Binder,SPOT peptide array binding signal intensity
1,B1,814

# Molecular target: SpBzz1-D2
# Experiment: as above
# In short: as §1
row,Binder,SPOT peptide array binding signal intensity
1,B1,1.25

# Molecular target: SpCyk3
# Experiment: as above
# In short: as §1
row,Binder,SPOT peptide array binding signal intensity
1,B1,3

# Molecular target: SpHof1
# Experiment: as above
# In short: as §1
row,Binder,SPOT peptide array binding signal intensity
1,B1,15.8

# Molecular target: SpHof1-2
# Experiment: as above
# In short: as §1
row,Binder,SPOT peptide array binding signal intensity
1,B1,17

# Molecular target: SpHof1-3
# Experiment: as above
# In short: as §1
row,Binder,SPOT peptide array binding signal intensity
1,B1,270

# Molecular target: SpHse1
# Experiment: as above
# In short: as §1
row,Binder,SPOT peptide array binding signal intensity
1,B1,42.5

# Molecular target: SpLsb1
# Experiment: as above
# In short: as §1
row,Binder,SPOT peptide array binding signal intensity
1,B1,10.2

# Molecular target: SpLsb4
# Experiment: as above
# In short: as §1
row,Binder,SPOT peptide array binding signal intensity
1,B1,1240

# Molecular target: SpMyo1
# Experiment: as above
# In short: as §1
row,Binder,SPOT peptide array binding signal intensity
1,B1,998

# Molecular target: SpNbp2
# Experiment: as above
# In short: as §1
row,Binder,SPOT peptide array binding signal intensity
1,B1,≤ 0

# Molecular target: SpPex13
# Experiment: as above
# In short: as §1
row,Binder,SPOT peptide array binding signal intensity
1,B1,1

# Molecular target: SpRvs167
# Experiment: as above
# In short: as §1
row,Binder,SPOT peptide array binding signal intensity
1,B1,999

# Molecular target: SpSla1-D1-D2
# Experiment: as above
# In short: as §1
row,Binder,SPOT peptide array binding signal intensity
1,B1,112

# Molecular target: SpSla1-D3
# Experiment: as above
# In short: as §1
row,Binder,SPOT peptide array binding signal intensity
1,B1,3
